Screens deposited in PubChem by National Center for Advancing Translational Sciences (NCATS).
Only some compounds are listed: those with a hit (about 21% of all), similar ones and a draw of the others.
CHX counter: Cycloheximide Counterscreen for Small Molecule Inhibitors of Shiga Toxin | max response, % | AID 2314, 2010 | 300,000 tested, 12% active | cell reporter, cycloheximide protein synthesis inhibition counterscreen; in the data active = max response mostly above about 13%, no sharp cut-off; inactive = mostly below about 14%; note: read at 38.3 µM for the half of the compounds with a filed dose
NS1 inh: qHTS Assay for Inhibitors of Influenza NS1 Protein Function | 270,000 tested, 0.4% active | Potency, µM (top dose mostly 46.1 µM) | AID 2326, 2010; calls by dose curve; note: actives are rising curves; nearly all actives have a fitted effect of over 50% in size
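Recovery from NS1-induced slow growth read by OD600 in budding yeast switched to galactose assay medium (pH 6.0, -URA) at 1:100 dilution. Compound 23 nl per well; the matching strain lacking NS1 serves as control.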
Pf growth 96h: Primary qHTS for delayed death inhibitors of the malarial parasite plastid, 96 hour incubation | P. falciparum luciferase reporter growth, 96 h | Potency, µM (top dose mostly 28.7 µM), most hits filed as inhibitors | 320,000 tested, 6.9% active | AID 504834, 2011
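Luminescence readout: decreased luciferase signal marks inhibited growth of reporter-expressing P. falciparum in infected red cells (2% hematocrit, 0.05% parasitemia final), exposed to compound two generations (96 h, 37 C, 5% CO2).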
Shiga toxin inh: A qHTS for Small Molecule Inhibitors of Shiga Toxin; Vero cells, Shiga toxin protein synthesis inhibition reporter; inhibition, % at 38.7 µM; 290,000 tested, 9.2% active; AID 2315, 2010; in the data active = inhibition mostly above about 28%, no sharp cut-off; inactive = mostly below about 43%
Pf growth 48h: Primary qHTS for delayed death inhibitors of the malarial parasite plastid, 48 hour incubation | P. falciparum luciferase growth in erythrocytes, 48 h | Potency, µM (highest dose often 28.7 µM), hits mostly inhibitors | 310,000 tested, 5.9% active | AID 504832, 2011
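Here the parasites carry a stable luciferase gene and grow inside erythrocytes in Albumax-based RPMI medium with compound for one erythrocytic cycle. Activity is scored as loss of luminescent signal.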
A number is an active result; n = inactive; u = inconclusive; x = no result shown; ! = not confirmed by another sample. Unless noted, calls come from the whole dose curve; as a rule, active = well fitted inhibition curve with a large enough effect; inconclusive = small, poorly fitted or top-dose-only effect, or another doubt; inactive = no such curve, though single readings can be large or run the other way.

SMILES	CHX counter	NS1 inh	Pf growth 96h	Shiga toxin inh	Pf growth 48h
CCOC(=O)NN1C(=O)c2ccccc2NC1c1ccc(OC)c(OC)c1 (centres undefined)	n	n	u	n	n
O=C1Cc2cccc3cccc1c23	n	n	n	n	x
Cc1ccc(S(=O)(=O)CCC(=O)OCC(=O)NCCc2ccccc2)cc1	x	x	n	x	u
Cc1noc(C(=O)Nc2cccc(Cl)c2)c1Cl	33	n	9.3µM	60	n
COc1ccc(OCCCC(=O)NNC(=O)c2ccncc2)cc1	x	x	n	x	n
CC(=O)Nc1ccc(S(=O)(=O)c2ccc(N)cc2)cc1	18!	n	n	24!	n
C=CCc1cc(Cl)ccc1OCCNCCCOC	n	n	13µM	n	n
COc1ccc(NC(=O)c2ccccc2N2C(=O)C3C4C=CC(C5CC45)C3C2=O)c(OC)c1 (centres undefined)	n	n	u	n	n
Cc1cc(NC(=O)CSc2nnc(C)c(=O)n2N)no1	n	x	n	n	n
Cc1ccc(C)c(NC(=O)CN(C)C(=O)CN2C(=O)C3CCCCC3C2=O)c1 (centres undefined)	x	x	n	x	n
Cc1ccc(Cn2c(=S)[nH]c3ccc(N4CCOCC4)cc3c2=O)o1	16	u	n	n	u
Cc1n[nH]c(=O)nc1N1CCc2ccccc2C1	n	n	n	n	n
COc1ccc(S(=O)(=O)Nc2cc(C(=O)NCCC(C)C)ccc2N2CCOCC2)cc1	n	n	u	n	8.28µM
O/N=C\c1ccc(-c2ccccc2)o1	21	n	n	92	n
O=C(O)C1=C(OCc2ccccc2)C(=O)NCC1	n	n	n	n	n
O=C(Nc1cccc(-c2cn3cccnc3n2)c1)c1cccs1	n	n	u	n	n
CC(C)(C)NC(=O)CN(Cc1ccc2c(c1)OCO2)C(=O)CCC(=O)Nc1nccs1	14.7	n	u	n	n
O=C(Nc1ccccn1)c1ccc(Br)s1	40	n	n	x	n
O=C(COc1ccc2ccccc2c1Br)Nc1ccncc1	28	n	n	74	n
O=C(Nc1cccc(-n2cnnn2)c1)c1cc(Cl)nc(Cl)c1	n	n	4.7µM	n	9.3µM
Cc1ccnc(NC(=O)CNC(=O)c2cccs2)c1	x	x	n	x	n
O=C(Nc1nccs1)C12CC3CC(C1)CC(C(=O)Nc1nccs1)(C3)C2	n	n	u	n	x
O=C(CSc1n[nH]c(=O)n1C1CC1)c1ccc(F)cc1	13	n	n	n	n
O=C(CN1CCC(NC(=O)c2ccc(F)cc2)CC1)NCc1ccccc1F	n	n	n	n	n
CC1(C)C(=O)NCCN1C(=O)c1ccc2nc(Cc3ccccc3F)oc2c1	n	n	u	n	n
SMILES	CHX counter	NS1 inh	Pf growth 96h	Shiga toxin inh	Pf growth 48h
C#Cc1ccc([C@@H]2C=C(C(=O)N3CCN(Cc4ccc5c(c4)OCO5)CC3)O[C@H](OCC)[C@H]2CCCO)cc1	n	n	n	n	n
CCCCCC(NC(=O)C1CCN(C(=O)[C@@H](NS(=O)(=O)c2ccc(C)cc2)C(C)C)CC1)C(=O)O (some centres undefined)	n	n	u	n	n
O=C(Nc1ccc(Cl)cc1)/C(=C/c1ccc([N+](=O)[O-])cc1)c1nc2ccccc2s1	55.9	n	1.47µM	115.2	2.08µM
COc1ccc(CNS(=O)(=O)c2cccc(S(=O)(=O)N3CCOCC3)c2)cc1	n	n	n	n	x
O=C(Nc1cc(F)ccc1F)c1cccc(-n2cnnn2)c1	x	x	n	x	n
COC(=O)c1ccc(N2CCN(S(=O)(=O)c3ccc(C)cc3)CC2)c([N+](=O)[O-])c1	n	n	u	n	u
CC(c1ccco1)N(C(=O)C12CC3(C)CC(C)(CC(C)(C3)C1)C2)c1ccccn1 (centres undefined)	n	n	x	n	n
COc1ccccc1NC(=O)N(CCCN1CCOCC1)Cc1cc2cc3c(cc2[nH]c1=O)OCO3	n	n	8.28µM	n	n
CCCc1nn2c(=O)cc(CSCC(=O)Nc3ccc(C)cc3)nc2s1	n	n	u	n	n
Cc1nn(C)c(C)c1-c1c(C#N)c(N)nc2c1CCCCCC2	n	n	u	n	u
CC1(C)CC(=O)CC2(C1)NCC(c1ccccc1)c1c2[nH]c2ccccc12 (centres undefined)	n	x	10.4µM	n	5.86µM
CCOC1=NN(c2ncc(C(F)(F)F)cc2Cl)C(=O)C1	n	n	n	n	n
CN(Cc1ccccc1)C(=O)C1CCN(S(=O)(=O)c2cccc3nsnc23)CC1	n	n	u	n	u
Cc1nc2ccc(NC(=O)c3ccco3)cc2s1	34	n	n	104	n
CN(C)S(=O)(=O)c1ccc(C(=O)OCc2ccc(C#N)cc2)cc1	n	n	x	n	n
CCOC(=O)C1(Cc2cccc(OC)c2)CCN(Cc2cccc3cnccc23)CC1	n	n	u	n	3.7µM
O=C(Cc1coc2ccc3ccccc3c12)N1CCN(c2ncccn2)CC1	n	n	8.28µM	n	u
CS(=O)(=O)Nc1cccc(C2=NN(S(C)(=O)=O)C(c3ccc4c(c3)OCO4)C2)c1 (centres undefined)	24.7	n	2.33µM	49.7	n
COc1cc(NC(=O)c2cnc(NCc3ccccc3)nc2C)cc(OC)c1OC	n	n	n	n	u
O=C(Oc1cccc(C(=S)N2CCCCC2)c1)c1ccccc1	n	x	7.38µM	n	n
O=C(NCc1ccco1)c1sc2cc(Cl)ccc2c1Cl	34	n	n	58	n
Cc1ccc(S(=O)(=O)N/N=C/c2ccc(O)c(O)c2)cc1[N+](=O)[O-]	45.3	n	n	128.4	n
CCOC(=O)C1C(=O)N(C(=O)c2ccc(OC)cc2)CC1c1ccccc1 (centres undefined)	9.6	n	x	n	n
COC(=O)CNC(=O)C(C)NC(=O)CNC(=O)OCc1ccccc1 (centres undefined)	n	n	n	n	n
O=C(Nc1ccc(N2CCOCC2)c2nonc12)C1CCCC1	18	n	x	n	n
SMILES	CHX counter	NS1 inh	Pf growth 96h	Shiga toxin inh	Pf growth 48h
Cc1cccc(NC(=O)c2ccoc2C)n1	29	n	x	84	n
CC(NC(=O)CSc1nc2c(c(C(F)(F)F)n1)CCc1ccccc1-2)c1ccccc1 (centres undefined)	n	n	n	n	7.38µM
Cc1nn2c(-c3ccncc3)nnc2c2ccccc12	n	n	u	n	n
C=CCNc1nc(C)c(CNc2c(C)cc(C)cc2C)nc1C#N	n	n	u	x	u
CN1CCN(Cc2cc(COCc3ccccc3)c3cccnc3c2O)CC1	17	n	2.3µM	n	2.1µM
COc1cc(/C=C2\SC(=S)N(NS(=O)(=O)c3ccccc3)C2=O)cc(OC)c1OC	n	n	n	n	9.28µM
COc1ccc(N2CCN(c3nc4c(c(=O)n(C)c(=O)n4C)n3CCCc3ccccc3)CC2)cc1	n	n	n	n	n
Nc1nc(-c2cccc(NS(=O)(=O)c3ccccc3)c2)cs1	n	u	n	n	u
C=CCNC(=S)Nc1nc2c(cc1C(=O)OCC)CCCC2	n	n	n	n	n
COc1ccc(C(=O)/C=C/Nc2cc(C)on2)cc1	47	n	n	65	x
